Test results as given in PubChem BioAssay (NCI).
Compounds without any hit were thinned out: in the full panel of roughly 79,000, 15% have a hit. Unmarked numbers belong to inactive results. Activity calls are given as the source filed them. No stated cut-off is given here; in the data, active means growth inhibition above about 70%; inactive means the rest.

How the values were obtained:
[1] = NCI Yeast Anticancer Drug Screen. Data for the rad50 strain (AID 155);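 further: 0% = growth of vehicle-only cultures of the same strain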; details: S. cerevisiae rad50 strain growth inhibition; at 50.0 µM; stronger effect = higher value
Outline: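 Cells are treated with compound, grown, and their growth is then scored against vehicle-only cultures of the same repair-deficient yeast strain.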

[2] = NCI Yeast Anticancer Drug Screen. Data for the mec2-1 strain (AID 157); details: S. cerevisiae mec2-1 strain, at 50.0 µM, stronger effect = higher value
Outline: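 Compounds were applied to mec2-1 yeast cells. Their growth was then compared with that of vehicle-treated cultures to give growth inhibition.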

[3] = NCI Yeast Anticancer Drug Screen. Data for the sgs1 mgt1 strain (AID 161);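 further: 0% = growth of cultures given vehicle only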; details: S. cerevisiae sgs1 mgt1 strain, at 50.0 µM, stronger effect = higher value
Outline: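 Compounds are added to genetically altered yeast, and growth is compared with cultures given vehicle alone to give percent inhibition.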

[4] = NCI Yeast Anticancer Drug Screen. Data for the cln2 rad14 strain (AID 165);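 further: 0% = growth equal to vehicle treated cultures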; details: S. cerevisiae cln2 rad14 strain, at 50.0 µM, stronger effect = higher value
Outline: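 Strain: cln2 rad14 yeast, altered in cell cycle control and DNA damage repair. Read-out: growth inhibition vs vehicle.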

[5] = NCI Yeast Anticancer Drug Screen. Data for the bub3 strain (AID 167); details: S. cerevisiae bub3 mutant strain, at 50.0 µM, stronger effect = higher value
Outline: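 Part of a panel of yeast mutants defective in DNA damage repair or cell cycle regulation. Each strain is grown with compound, and inhibition is calculated relative to solvent-treated cultures.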

[6] = NCI Yeast Anticancer Drug Screen. Data for the mlh1 rad18 strain (AID 175); details: S. cerevisiae mlh1 rad18 strain growth inhibition; at 50.0 µM; stronger effect = higher value
Outline: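 A repair-deficient yeast strain is exposed to test compound, and growth is scored relative to vehicle-treated controls.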

Row | SMILES | growth inhibition [1] | growth inhibition [2] | growth inhibition [3] | growth inhibition [4] | growth inhibition [5] | growth inhibition [6]
1 | CC(=O)N1C(Nc2nccs2)CCN1c1ccccc1 (configuration not stated) | -43.8% | -64.5% | -21% | 3.1% | -6.75% | -34.2%
2 | CCCN(CCCC(NC(C)=O)C(=O)NCc1ccccc1)C(=O)NC (configuration not stated) | -11.1% | -18.8% | -28.4% | 1.2% | -4.65% | -45.3%
3 | COc1ccc(Nc2nc3ccccc3nc2-c2cccs2)cc1 | 5.2% | -3.8% | 23.5% | -1.45% | 14.3% | 17.3%
4 | COc1cc2c(c(OC)c1OC)-c1ccc(SCC3CCC4CC3C4(C)C)c(=O)cc1C(NC(C)=O)CC2 (configuration not stated) | 97.5% (active) | 97.3% (active) | 98% (active) | 96.2% (active) | 95.9% (active) | 96.9% (active)
5 | O=C1N(c2cccc(F)c2)C(=O)N1c1cccc(F)c1 | 27.4% | 3.3% | -9.1% | 13.2% | -1.1% | 5.5%
6 | O=C1/C(=C/c2ccc([N+](=O)[O-])cc2)CCCc2ccccc21 | 11.1% | 6.8% | 22.9% | -22.3% | -0.95% | 21.9%
7 | CC1(Nc2ccccc2)OC(=O)c2ccccc21 (configuration not stated) | -14.2% | -13.7% | -15.4% | -8.85% | -7.4% | -0.85%
8 | CN(/N=C/C=N/N(C)C1=NCCN1)C1=NCCN1 | 4.35% | -5.75% | 0.15% | 8.05% | 0.25% | -9.65%
9 | Cc1ccccc1C(=O)c1ccccc1Cc1cccc2ccccc12 | -2.4% | -10.3% | -10.2% | 1.1% | 8.95% | -22.9%
10 | CCCCOCCOCCOS(=O)(=O)c1ccc(C)cc1 | 11.1% | 1.6% | 12.6% | 5% | 10.2% | 13.9%
11 | [Cu+2].[Cu+2].c1ccc2c(c1)-c1nc-2nc2[n-]c(nc3nc(nc4[n-]c(n1)c1ccccc41)-c1ccccc1-3)c1cc3c4nc5nc(nc6[n-]c(nc7nc(nc([n-]4)c3cc21)-c1ccccc1-7)c1ccccc61)-c1ccccc1-5 | -1.75% | -9.45% | 11.1% | -40.3% | -11.1% | 11.3%
12 | CCCC(C)C(O)C(C)C (configuration not stated) | 1.25% | -19.8% | -5.1% | 3.6% | 8.7% | -18.7%
13 | Brc1ccc(/C(=N/Nc2ccccc2)Oc2ccccc2)cc1 | 17.6% | 1.8% | 16.1% | 25.3% | 14.8% | 19.6%
14 | CN1C(=O)/C(=N/N(c2ccccc2)c2ccccc2)c2ccccc21 | -5.4% | 26.6% | -3.85% | -3.55% | 21.2% | 5.5%
15 | COc1ccc(OC)c2c(Cl)ccnc12 | 17.1% | 15.1% | 15.6% | 20.8% | 11.1% | 24.5%
16 | CCOc1c(Cc2ccccc2)c(=O)n2c3ccccc3n(CC)c2c1C#N | -4.75% | -6.05% | 0.25% | -11.8% | -29.9% | -10.8%
17 | CN(C)c1ccc(/C=N/NC(=O)c2ccccc2NC(=O)c2ccc(Cl)cc2)c(Cl)c1 | 1.4% | 0.45% | 19.9% | -6.3% | -6.1% | 0.5%
18 | Cc1ccc(C)c(NC(=O)C2C(=O)C(=O)N(c3cc(C)ccc3C)C2=O)c1 (configuration not stated) | 29.4% | -8.3% | -18.5% | 7.2% | -0.95% | 10.7%
19 | Cc1cc(Br)c(I)c([N+](=O)[O-])c1 | 34.5% | 27.6% | 17.8% | 13.3% | 7.45% | 6.25%

Row | SMILES | growth inhibition [1] | growth inhibition [2] | growth inhibition [3] | growth inhibition [4] | growth inhibition [5] | growth inhibition [6]
20 | Cc1ccc(C(=O)C[n+]2ccccc2)c(O)c1 | -5.45% | -9.9% | 8.85% | -38% | 4.65% | 14.1%
21 | O=S(=O)(O)n1ccnc1 (tested in a mixture with another compound) | 20.9% | 12.3% | 1.3% | -27.9% | 14.7% | 18.4%
22 | CC(=O)OCCC(OC(C)=O)c1ccccn1 (configuration not stated) | -13.9% | -13.1% | -9.1% | -2.95% | 3.95% | -18.6%
23 | COC(=O)CC(C(C(=O)OC)C(=O)OC)N1C(=O)OCC1c1ccccc1 (configuration not stated) | -16.6% | -0.45% | -29.1% | -12.3% | -17.9% | -15.9%
24 | O=C1c2c(Cl)cccc2C(c2ccccc2)c2cccc(Cl)c21 | 29% | -4.15% | -1.55% | -11.5% | 7.35% | 23.2%
25 | O=c1c2ccccc2c(=O)c2c1ccc1[nH]c3ccccc3sc12 | -7.15% | -1.75% | 7.6% | -20.1% | 6.2% | -6.6%
26 | [Fe+2].[NH-]C(Cc1ccc(O)cc1)C(=O)O.[NH-]C(Cc1ccc(O)cc1)C(=O)O (configuration not stated) | 15.1% | 8.25% | 24.1% | 23.4% | -2.4% | 30.1%
27 | CC(=O)OC1CC(C(C)C)CCC1C (configuration not stated) | 18.1% | 12.8% | 6.3% | 4.95% | -8.55% | 11.7%
28 | CC(=O)Oc1ccccc1C(OC(C)=O)OC(C)=O | 31.8% | 5.2% | 12.5% | -20.1% | 2.05% | 34.4%
29 | CSC(C1c2ccccc2N(C)C2=NC(=O)N(C)C(=O)C21Cl)S(=O)(=O)c1ccc(C)cc1 (configuration not stated) | 50.2% | 12.2% | 27.4% | 35.7% | 45.4% | 51.3%
30 | CCC(C)C(CO)N=Cc1ccccc1O.O.[Cu] (configuration not stated) | 65.3% | 82.3% (active) | 74% (active) | 62% | 80.2% (active) | 83.3% (active)
31 | CCOC(N)=C(C#N)C#N | 12.6% | 15.1% | 3.45% | 21.4% | 23.1% | 11.8%
32 | CC(=O)C1CC[C@@]2(C)C(CC[C@H]3[C@@H]4CCC[C@H]([C@H](C)O)[C@@]4(C)CC[C@@H]32)C1 (some centres not stated) | -16.9% | 0.3% | 2.9% | 0.4% | -5.5% | -7.5%
33 | CCN(CC)Cc1cc(Nc2c3ccc([N+](=O)[O-])cc3nc3ccc(OC)cc23)ccc1O | 83.3% (active) | 60.4% | 56% | 54.5% | 53.9% | 65.3%
34 | CSCSCC(CO)NC(=O)/C=C\c1ccccc1 (configuration not stated) | -0.7% | -4.05% | 7.15% | -21.7% | 4% | 3.5%
35 | O=c1[nH]cc(N=Cc2ccccc2O)c(=O)[nH]1.[Cl][Pt] | 24.9% | 9.05% | 39% | 3.35% | 3.2% | 0.4%
36 | COc1ccc(NC(=O)C/C(C)=C2/C(=O)NN(c3ccccc3)C2=O)cc1 | 33.5% | 15.2% | 39.9% | 4.5% | 19.1% | 41.1%
37 | NC(N)=Nc1nc2ccccc2[nH]1 | 15.9% | -2.85% | 19.4% | -26.4% | 11.7% | 18.1%
